Inconclusive results are not listed. A call without a number means that no potency is given here. Activity calls are given as the source filed them. Calls come from the whole dose curve; as a rule, active = well fitted inhibition curve with a large enough effect; inconclusive = small, poorly fitted or top-dose-only effect; inactive = flat fitted curve, though single readings scatter.
Potency is the fitted concentration of half-maximal effect.

The assay has as its system CP191. The experiment in a line: qHTS profiling for inhibitors of Plasmodium falciparum proliferation (AID 504749). Note: nearly all actives have a fitted effect of over 60% in size. The note with it: P. falciparum in erythrocytes, SYBR Green DNA, 72 h; series mostly up to 28.7 µM. In short, it runs like this: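 Quantitative HTS: compounds pinned into medium, infected erythrocytes added (0.3% parasitemia, 2.5% hematocrit), 72 h culture at 37 C under 5% CO2. Saponin/Triton lysis with SYBR Green I, overnight RT, then fluorescence read.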
Consider `S=P(N1CC1)(N1CC1)N1CC1`, for which the Potency result is “inactive”.

For `COc1cc([C@@H]2c3cc4c(cc3[C@H](O)[C@H]3COC(=O)[C@H]23)OCO4)cc(OC)c1OC`, the Potency is 3.55 µM (active). The same measure for `COc1ccc(-c2ccc3cc(C(=O)O)ccc3c2)cc1C12CC3CC(CC(C3)C1)C2`: “inactive”; for `COC(=O)Nc1nc2ccc(C(=O)c3ccccc3)cc2[nH]1`: “inactive”; for `COc1ccc2cc3[n+](cc2c1OC)CCc1cc2c(cc1-3)OCO2`: 0.891 µM (active). As to `N=C(N)c1ccc(OCCCCCOc2ccc(C(=N)N)cc2)cc1`, the Potency was 0.398 µM (active). With `Oc1c(Cl)cc(Cl)c2cccnc12`, the Potency is 11.2 µM (active). With `CCc1cc(C(N)=S)ccn1`, the Potency entry was “inactive”. As to `COc1cc2c(Nc3ccc(Br)cc3F)ncnc2cc1OCC1CCN(C)CC1`, the Potency was 3.16 µM (active). The result for `COC(=O)Nc1nc2ccc(Sc3ccccc3)cc2[nH]1` reads “inactive”. The same measure for `C1CCC(C(CC2CCCCN2)C2CCCCC2)CC1` (configuration not stated): 11.2 µM (active). In the case of `CC(C)Cn1cnc2c(N)nc3ccccc3c21`, the Potency result is “inactive”. `CCCc1nc(C)c2c(=O)[nH]c(-c3cc(S(=O)(=O)N4CCN(CC)CC4)ccc3OCC)nn12`: the Potency result was “inactive”. On to `CC(C)(Sc1cc(C(C)(C)C)c(O)c(C(C)(C)C)c1)Sc1cc(C(C)(C)C)c(O)c(C(C)(C)C)c1`, for which the Potency result was “inactive”. Consider `COc1cc(NCc2ccc3nc(N)nc(N)c3c2C)cc(OC)c1OC`, for which the Potency is 0.251 µM (active).

On to `CCCCOc1ccc(CC(=O)NO)cc1`, for which the Potency was 2.24 µM (active). Regarding `Cc1nnc(NS(=O)(=O)c2ccc(N)cc2)s1`, the Potency result is “inactive”. Consider `Nc1nc(N)c2nc(CNc3ccc(C(=O)NC(CCC(=O)O)C(=O)O)cc3)cnc2n1` (configuration not stated), for which the Potency result is “inactive”. With `CCOC(=O)[C@H](CCc1ccccc1)N[C@H]1CS[C@H](c2cccs2)CN(CC(=O)O)C1=O`, the Potency result is “inactive”.

Regarding `CCc1c2c(nc3ccc(OC(=O)N4CCC(N5CCCCC5)CC4)cc13)-c1cc3c(c(=O)n1C2)COC(=O)[C@]3(O)CC`, the Potency entry is “inactive”. On to `CC(C)NCC(O)c1ccc(NS(C)(=O)=O)cc1` (configuration not stated), for which the Potency result was “inactive”. `CC(C)OC(=O)C(C(=O)OC(C)C)=C1SC=CS1`: the Potency result was “inactive”. Consider `CC[C@H](C)C(=O)O[C@H]1C[C@@H](C)C=C2C=C[C@H](C)[C@H](CC[C@@H]3C[C@@H](O)CC(=O)O3)[C@H]21`, for which the Potency entry was “inactive”. Consider `O=c1cc(O)c(Cl)c[nH]1`, for which the Potency result is “inactive”.

Turning to `CC(=O)Oc1ccccc1C(=O)Nc1ncc([N+](=O)[O-])s1`, the Potency result is “inactive”. `COc1ccc(C(=O)CC(=O)c2ccc(C(C)(C)C)cc2)cc1`: the Potency entry was “inactive”. `CNC1CCCN(c2c(F)cc3c(=O)c(C(=O)O)cn(C4CC4)c3c2OC)C1` (configuration not stated): the Potency entry was “inactive”.

The values above are taken from PubChem BioAssay (NCATS).
